Results published in PubChem BioAssay (NCI).
About 79,000 compounds went through this panel and 15% of them were active in at least one assay; those are over-represented in the sample as a whole. Cut-off read from the data, not from the text of the source: active = growth inhibition above about 70%; inactive = the rest.

What was measured:
[1] = NCI Yeast Anticancer Drug Screen. Data for the rad50 strain (AID 155);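 note: 0% = growth of vehicle-only cultures of the same strain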; details: S. cerevisiae rad50 strain growth inhibition; at 50.0 µM; active compounds read high
Method in brief: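 Growth of the mutant yeast was measured after compound exposure and referenced to vehicle-treated cultures.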

[2] = NCI Yeast Anticancer Drug Screen. Data for the mec2-1 strain (AID 157); details: S. cerevisiae mec2-1 strain, at 50.0 µM, active compounds read high
Method in brief: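 Mutant yeast (mec2-1) grown with compound; growth inhibition relative to vehicle control reported.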

[3] = NCI Yeast Anticancer Drug Screen. Data for the sgs1 mgt1 strain (AID 161);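 note: 0% = growth of cultures given vehicle only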; details: S. cerevisiae sgs1 mgt1 strain, at 50.0 µM, active compounds read high
Method in brief: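 Yeast cells carrying a defined DNA-repair defect were exposed to test compounds. Growth inhibition was measured relative to vehicle-treated controls.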

[4] = NCI Yeast Anticancer Drug Screen. Data for the cln2 rad14 strain (AID 165);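 note: 0% = growth equal to vehicle treated cultures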; details: S. cerevisiae cln2 rad14 strain, at 50.0 µM, active compounds read high
Method in brief: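 Readout is yeast growth inhibition versus vehicle-treated controls, using a strain with cln2 and rad14 alterations exposed to compound.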

[5] = NCI Yeast Anticancer Drug Screen. Data for the bub3 strain (AID 167); details: S. cerevisiae bub3 mutant strain, at 50.0 µM, active compounds read high
Method in brief: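 Whole-cell yeast assay. The mutant strain was incubated with compounds, and growth inhibition was determined by comparison with vehicle-treated cells.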

[6] = NCI Yeast Anticancer Drug Screen. Data for the mlh1 rad18 strain (AID 175); details: S. cerevisiae mlh1 rad18 strain growth inhibition; at 50.0 µM; active compounds read high
Method in brief: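 Genetically defined yeast (DNA repair-deficient) exposed to compounds; growth inhibition determined relative to vehicle.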

Measured: growth inhibition

CC1CC(=O)Nc2ncnc(N)c21 (stereo unspecified)
inactive: [1] -25.1% | [2] -2.45% | [3] 2.3% | [4] -4.7% | [5] 5.3% | [6] -9%

O=C1NC(=S)SC1=C1CCCCC1
inactive: [1] 22.9% | [2] 42.5% | [3] 41.6% | [4] 34.5% | [5] 37.9% | [6] 28.2%

c1ccc(-c2nc(-c3nn[nH]n3)c3ccccc3n2)cc1
inactive: [1] -1.2% | [2] 13.7% | [3] 2.85% | [4] -19.6% | [5] 14.5% | [6] 20.8%

COc1ccc(-c2cc(=O)c3cccc(CC(=O)O)c3o2)cc1
inactive: [1] 8.2% | [2] 11.7% | [3] -0.3% | [4] 31.1% | [5] 2.05% | [6] 18.4%

Nc1nc(N)c2nc(-c3ccc(N(CCO)CCO)cc3)c(N)nc2n1
inactive: [1] -13.1% | [2] -14.8% | [3] -11.9% | [4] -34.9% | [5] 3.15% | [6] -15.9%

CN(C)S(=O)(=O)c1ccc(Cl)cc1
inactive: [1] -1.65% | [2] -4.4% | [3] 2.7% | [4] 0.3% | [5] -0.2% | [6] -9.3%

COc1ccc2[nH]c3c4c(cc(-c5ccccc5)c3c2c1)C(=O)N(c1ccccc1)C4=O
inactive: [1] -11.1% | [2] -6% | [3] -16.6% | [4] 11.2% | [5] -4.3% | [6] -6.8%

COc1cc2c(cc1OC)C1CCN3C(=O)CCC3[N+]1(C)CC2 (stereo unspecified)
inactive: [1] 46.6% | [2] -1.05% | [3] 28.9% | [4] -4.3% | [5] 3.2% | [6] 8.7%

CC(=O)Oc1c(C(OC(C)=O)OC(C)=O)ccc([N+](=O)[O-])c1OC(C)=O
inactive: [1] 34.1% | [2] 28.9% | [3] 36.5% | [4] 5.5% | [5] 9.3% | [6] 18.9%

O=S1(=O)OCCC1C(O)(c1ccccc1)c1ccccc1 (stereo unspecified)
inactive: [1] 1.7% | [2] -3.65% | [3] 6.8% | [4] -49.3% | [5] 11.2% | [6] 16.9%

O=C1NC(=O)c2c1c1cnn(-c3ccccc3)c1n1cccc21
inactive: [1] 15.1% | [2] 4.35% | [3] 25.2% | [4] -67% | [5] 1.2% | [6] 17.7%

NC(=S)N/N=C1\C(=O)N(CCc2ccccc2)C(=O)C1C(=O)NCCc1ccccc1 (stereo unspecified)
inactive: [1] -16.4% | [2] -27.7% | [3] -35.6% | [4] 14.1% | [5] -5.8% | [6] -15.2%

NC(=O)c1ccccc1NC(=O)C(=O)C(C(=O)c1ccc2ccccc2c1)C1OC(=O)c2ccccc21 (stereo unspecified)
inactive: [1] 0.7% | [2] -2.15% | [3] 10.6% | [4] -44.6% | [5] 15.4% | [6] 9.15%

Cc1cccc(NCN2C(=O)c3ccccc3C2=O)c1
inactive: [1] -1.8% | [2] 8.75% | [3] 3.8% | [4] -16.4% | [5] 18.7% | [6] -1.7%

CCc1nc2c([nH]1)C(=O)c1ccccc1C2=O
inactive: [1] 68.1% | [2] 19.2% | [3] 44.2% | [4] 9.25% | [5] 18.7% | [6] 42%

CC(C)(Cc1ccccc1)C(=C=C=C=C(c1ccccc1)C(C)(C)Cc1ccccc1)c1ccccc1
inactive: [1] -14.8% | [2] -3.7% | [3] -32.2% | [4] 5.9% | [5] 2.95% | [6] -15.7%

Cc1cccc(NCc2ccncc2)n1
inactive: [1] 19.2% | [2] 9.2% | [3] 26.8% | [4] 2.15% | [5] 1.85% | [6] 6.75%

CC1CN(C(=S)Nc2ccccc2)C(C)CN1CCO (stereo unspecified)
inactive: [1] 58.5% | [2] 1.6% | [3] 14.2% | [4] -39% | [5] -3.9% | [6] 16.6%

CCN(CC)CCCNc1ccc(-c2cc(OC)cc3cccnc23)cc1
inactive: [1] -5.95% | [2] -17.1% | [3] -0.05% | [4] -14.1% | [5] 6% | [6] 4.4%

CCOC(=O)/C(C)=C\C1C(C)=CC(=O)CC1(C)C (stereo unspecified)
inactive: [1] -0.05% | [2] -16.1% | [3] -5.1% | [4] -29% | [5] 20.4% | [6] -7.15%

C/C=C\C=N\NC(=O)C(=O)N/N=C/C=C\C
inactive: [1] 0.9% | [2] -17.1% | [3] -7.55% | [4] -56.5% | [5] -8.5% | [6] -0.75%

Cc1ccc(C(=O)N/N=C/c2c(O)ccc3ccccc23)cc1
inactive: [1] -4.7% | [2] 20.7% | [3] 9.95% | [4] -24.9% | [5] 38.5% | [6] 27.1%

COC(=O)c1ccccc1OC(C)=O
inactive: [1] 9.8% | [2] 11.4% | [3] -0.4% | [4] 13.8% | [5] 1.5% | [6] -10.7%

Cc1ccc(N(C)S(=O)(=O)c2ccc([N+](=O)[O-])cc2)cc1
inactive: [1] 8.4% | [2] -2.65% | [3] 29.1% | [4] 21.1% | [5] 42.1% | [6] 26.2%

OC1CSCCCSCC(O)CSCCCSC1 (stereo unspecified)
inactive: [1] 1.7% | [2] 10.9% | [3] 3.4% | [4] -2.5% | [5] 0.2% | [6] 8%

O[C@H]1[C@H]2[C@H](O)C[C@H](CCOCc3ccccc3)CN2C[C@H]1O
inactive: [1] -8.15% | [2] 7.8% | [3] -3.45% | [4] 20% | [5] 16% | [6] -22.9%

CNC1(C(=O)O)CCCCC1
inactive: [1] -0.35% | [2] -4.65% | [3] -2% | [4] 4.6% | [5] 4.85% | [6] -2.2%

COc1ccc(Cl)cc1NC(=O)Nc1cccc(C(C)=O)c1
inactive: [1] -4.55% | [2] 16.6% | [3] 11.3% | [4] -13.3% | [5] 17.9% | [6] 31.4%

O=C(c1ccco1)N(C(=S)N1CCN(c2ccccc2)CC1)c1ccccc1
inactive: [1] -79.7% | [2] -24.4% | [3] -35.5% | [4] -4.4% | [5] -18.1% | [6] -35.2%

N#CCCN(c1ccc(C=Nc2ccc(C(=O)O)cc2)cc1)S(=O)(=O)c1ccccc1
inactive: [1] -0.1% | [2] -29.6% | [3] 7.4% | [4] 5.75% | [5] 19.9% | [6] -11.1%

Cn1ncc2c(=O)[nH]c(=S)[nH]c21
inactive: [1] -9.6% | [2] -4.4% | [3] -5.65% | [4] -32.1% | [5] -2.3% | [6] 3.6%

NC(=O)CCCc1ccc2oc3ccccc3c2c1
inactive: [1] 13.4% | [2] -4.05% | [3] 9.05% | [4] 6.55% | [5] 22.8% | [6] 35.4%

COC(C)CCOC(=O)c1ccccc1C (stereo unspecified)
inactive: [1] 10% | [2] -6.1% | [3] 0.8% | [4] -21.8% | [5] 24.9% | [6] 3.2%

CC/C(N)=N\OC(=O)c1ccccc1
inactive: [1] 14.3% | [2] -4.75% | [3] -4.45% | [4] -44.4% | [5] 2.8% | [6] -5%

NC(=O)N/N=C1\CCCC(OC(=O)c2ccccc2)CC1 (stereo unspecified)
inactive: [1] 2.85% | [2] -27.7% | [3] -16.8% | [4] -20.1% | [5] -1.5% | [6] -20.8%

Cc1nc(N)[nH]c(=O)c1-n1nnc2ccccc2c1=O
inactive: [1] 0.15% | [2] 17.1% | [3] 14.1% | [4] -2.1% | [5] 0.9% | [6] -4.1%

CNC(=O)c1ccccc1N=NN(C)C
inactive: [1] -0.65% | [2] 19.4% | [3] 4.05% | [4] 13.7% | [5] 15.7% | [6] 40.5%

CC1(C)COC(c2ccc(CC(Cc3ccc(C4(C(C)(C)C)OCC(C)(C)CO4)cc3)C(=O)O)cc2)(C(C)(C)C)OC1
inactive: [1] -7.25% | [2] -19.8% | [3] 3.1% | [4] 5.15% | [5] 3.8% | [6] 5.35%

NCCCCCCN1CCN(c2cccc(Cl)c2)CC1
inactive: [1] 14.2% | [2] 21.9% | [3] 14.8% | [4] 7.55% | [5] 13.8% | [6] -13.4%

Cc1ccc(NC(=O)OCC(COc2ccc(Cl)cc2Cl)OC(=O)Nc2ccc(C)cc2)cc1 (stereo unspecified)
inactive: [1] -27.8% | [2] -24.9% | [3] -0.55% | [4] 16.1% | [5] 11.2% | [6] 9.05%

N#CCCCCCCn1cnc2c(=S)nc[nH]c21
inactive: [1] 4.9% | [2] 9.55% | [3] 17.9% | [4] -13% | [5] -4.7% | [6] 22.4%
